Assay results from PubChem BioAssay AID720724 (Broad Institute, 2013).
Entries with a potency or affinity are not part of this list. Values without a mark were called inactive.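 How the source made its calls: active means signal falls with a fitted half-maximal dose at most twice the top dose, in every run; inconclusive means steady partial drop, poor fit, or runs disagree; inactive means flat, rising or too weak in every run.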

Assay: inhibitors of control Renilla luciferase reporter, dose response, counter-screen for Shn3 3'UTR targeting project, Clone20-Shn3RL cells, dual-Glo, cherry-pick, set 2 (AID 720724)
Settings: renilla luciferase luminescence, 24 h; series mostly up to 35 µM; activity change, negative = inhibition: at the top concentration

Structure (SMILES) | activity change, negative = inhibition [%]
CCn1c(C)cc(C(=O)COC(=O)c2ccccc2[N+](=O)[O-])c1C | -12.5
O=C(Nc1ccc(N2CCOCC2)cc1)c1ccc(Cl)c(S(=O)(=O)N2CCCC2)c1 | -12.5
Oc1ccc(-c2n[nH]c(C(F)(F)F)c2-c2ccccc2)c(O)c1 | -42.5
Cc1ccc(-c2cn3cc(C)ccc3n2)cc1 | -12.5
CC1Cc2cc(S(=O)(=O)N3CCN(c4ccc(Cl)cc4)CC3)ccc2N1C(=O)C1CC1 (centres undefined) | 25
O=C(CN1C(=O)c2ccccc2S1(=O)=O)c1ccc(Cl)cc1Cl | -25
CC(C)(C)C(=O)Nc1ccc(NC(=O)c2ccco2)nc1 | -20
CCOC(=O)c1oc2ccc(S(=O)(=O)n3nc(-c4ccc(OC)cc4)cc3N)cc2c1C | 2.5
CC(C)Cn1c(N)c(C(=O)COC(=O)C2Cc3ccccc3CN2S(C)(=O)=O)c(=O)n(C)c1=O (centres undefined) | -46.7
COc1ccc(CNC(=O)C(C)n2ccc3cc(S(=O)(=O)N4CCCCCC4)ccc32)cc1 (centres undefined) | 62.5
Cc1cccc(-c2noc(CN(C(=O)C(c3ccccc3)c3ccccc3)C(C)C)n2)c1 | -10
CC(C)(C)C(=O)Nc1cc2nn(-c3ccccc3)nc2cc1Cl | -20
CCc1ccccc1NC(=O)COC(=O)c1c(C)nsc1NC | -32.5
CCCCOCCCNc1ncnc2c1[nH]c1ccccc12 | -8.33
Cc1cccc(NS(=O)(=O)c2ccc(C3CCCCC3)cc2)c1 | 10
Cc1cc(C(=O)COC(=O)c2ccccc2O)c(C)n1Cc1cccs1 | -29.2
COc1ccccc1NS(=O)(=O)c1cc(NC(=O)c2ccc(Cl)nc2)ccc1Cl | -30

Structure (SMILES) | activity change, negative = inhibition [%]
Fc1ccc(-n2nnnc2-c2cnc(-c3cccs3)nc2C(F)(F)F)cc1 | -25
COc1cc(NC(=O)c2cccc3c(-c4cccnc4)coc23)cc(OC)c1OC | -20
O=C(COC(=O)c1n[nH]c2ccccc12)Nc1ccc(S(=O)(=O)N2CCCC2)cc1 | 20
COc1ccc(NS(=O)(=O)c2ccc(OC)c(N(C)S(=O)(=O)c3ccc(Cl)cc3)c2)cc1 | -10
COc1ccccc1NC(=O)Cn1cc(C(=O)C2CC2)c2ccccc21 | -20
CC(Oc1ccc(F)cc1)C(=O)N(CCC1=CCCCC1)c1c(N)n(Cc2ccccc2)c(=O)[nH]c1=O (centres undefined) | 25
O=C(NCCc1ccccc1)c1ccc2c(c1)OCCCO2 | -25
COc1ccc(C(=O)Nc2nc3ccccc3s2)c(OC)c1 | 87.5
CCN(CC)S(=O)(=O)c1ccc(S(=O)(=O)Nc2c(C)nn(C)c2C)cc1 | -30
O=C(O)c1cccc(COc2ccccc2Cl)c1 | -12.5
Cc1ccc2c(c1)nnn2C1CCN(S(=O)(=O)c2ccc(C(=O)N3C(C)CCCC3C)cc2)CC1 (centres undefined) | -20
COc1ccc(OCc2cccc(C(=O)O)c2)cc1 | -29.2
COc1ccc(CNC(=O)C(c2ccc(C)cc2)N(Cc2cccs2)C(=O)c2ccc3c(c2)OCCO3)cc1 (centres undefined) | 0
Cc1ccc(NC(=O)c2cc(S(=O)(=O)NCCC3=CCCCC3)ccc2F)cc1F | -40
Cc1ccc(-c2nc3ncccc3o2)cc1NC(=O)c1sc2ccccc2c1Cl | -12.5
Cc1nc(SCC(=O)Nc2nc3ccccc3s2)c(C#N)c(C)c1C | -12.5
Cc1onc(-c2ccccc2Cl)c1C(=O)N(C)C1CCCCC1 | -40
